A selection: hits, their analogues and other compounds. The true share with any hit is near 13%.
FMDV antiviral: foot and mouth disease virus antiviral activity; FMDV antiviral cell-based qHTS; Potency, µM (series often up to 57.9 µM), for inactives: at the highest dose activity change, negative = inhibition, usual class: inhibitors; 410,000 tested, 1.2% active; AID 1159524; calls by dose curve; tested in HEK293T cells; note: read-out not given here; potency is the fitted concentration of half-maximal effect; % is set by controls: 0 for no effect and ±100 for the full control effect; nearly all actives have a fitted effect of over 45% in size
Shiga inhibitor: blocks Shiga toxin action in Vero cells; Vero cells, Shiga toxin protein synthesis inhibition reporter; inhibition, % at 38.7 µM; 290,000 tested, 9.2% active; AID 2315; in the data active = inhibition mostly above about 28%, no sharp cut-off; inactive = mostly below about 43%; note: 0% is about no effect
HCV inhibitor: blocks hepatitis C virus; Huh7.5.1 HCVcc-Cre infection, luciferase reporter, 44 h; Potency, µM (highest dose often 41.8 µM), without a hit: at the top dose activity change, negative = inhibition, hits mostly inhibitors; 340,000 tested, 3.4% active; AID 651820; active = well fitted inhibition curve with a large enough effect; inconclusive = small, poorly fitted or top-dose-only effect, or another doubt; inactive = no such curve, though single readings can be large or run the other way; note: potency is the fitted concentration of half-maximal effect; % is set by controls: 0 for no effect and ±100 for the full control effect
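Cells (1,000/well) were plated 4 h before compound, then infected with HCVcc-Cre virus (~0.5 moi). After 44 h further culture, infection was read as luciferase luminescence following a 15 min substrate incubation at room temperature.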
CHX counter: counter-screen hit for Shiga toxin inhibitors, cycloheximide; max response, %; 300,000 tested, 12% active; AID 2314; cell reporter, cycloheximide protein synthesis inhibition counterscreen; in the data active = max response mostly above about 13%, no sharp cut-off; inactive = mostly below about 14%; note: read at 38.3 µM for the half of the compounds with a filed dose; 0% is about no effect
LASV entry inh: inhibitors of Lassa virus binding or cell entry. Lassa virus pseudotype entry inhibition, cell reporter. AID 540256. 300,000 tested, 1.2% active. Potency, µM (highest dose often 37.9 µM), for inactives: top-dose activity change, negative = inhibition, most hits filed as inhibitors; calls by dose curve; tested in HEK293 cells; note: potency is the fitted concentration of half-maximal effect; % is set by controls: 0 for no effect and ±100 for the full control effect; nearly all actives have a fitted effect of over 50% in size
MARV entry inh: inhibitors of Marburg virus binding or cell entry | AID 540276 | Potency, µM (highest dose often 37.8 µM), inactives show at the top dose activity change, negative = inhibition, hits mostly inhibitors | 300,000 tested, 1.8% active | Marburg virus pseudotyped entry inhibition, cell reporter; calls by dose curve; tested in HEK293 cells; note: potency is the fitted concentration of half-maximal effect; % is set by controls: 0 for no effect and ±100 for the full control effect
Numbers without * were called inactive; ? = inconclusive; . = no result given; + = active, no number; [ ] = another dose, or the depositor's remark.

SMILES | FMDV antiviral | Shiga inhibitor | HCV inhibitor | CHX counter | LASV entry inh | MARV entry inh
CCCCNC(=O)CCC(=O)Nc1ccc2nc(N3CCN(C)CC3)cc(C)c2c1 | 9.8% | 5.4 | 12.1% | 7.0 | . | .
NC(=O)C1CCN(C(=O)CCC(=O)c2ccc(F)cc2)CC1 | -4.8% | -1.4 | 10.6% | 7.0 | . | .
C=C(C)CC1(NC(C)c2ccccc2)CCCCC1 (stereo unspecified) | -14.3% | -5.6 | 22.0% | -6.0 | 0.7% | ?
CCN1CCN(c2ccc(S(=O)(=O)N3CCOCC3)cc2NC(=O)C(C)Oc2cccc(Cl)c2)CC1 (stereo unspecified) | -12.7% | . | ? | . | ? | ?
Nc1nc2ccc(OC(F)(F)F)cc2s1 | -0.5% | 66.7* | -13.7%[8.37 µM] | 58.9* | ? | 0.8%
CC(C)NC(=O)C(Cc1ccccc1)N1C(=O)c2ccccc2C1=O (stereo unspecified) | . | -2.9 | -0.3% | -1.2 | -6.6% | 14.9%
COc1cccc(-n2nc(C#N)c(Cl)cc2=O)c1 | 11.2µM* | -21.4 | ? | -5.7 | ? | ?
Cc1cc(C(=O)COC(=O)c2ccc3c(c2)OCO3)c(C)n1CC1CCCO1 (stereo unspecified) | 81.5% | 147.3* | 2.3% | 40.4* | 3.2% | ?
COc1ccc2oc(C(=O)NCCc3ccccc3)c(C)c2c1 | -49.9% | . | 5.8% | . | 0.891µM* | ?
COCCn1c(SCCCC(=O)c2ccc(Br)cc2)nnc1-c1ccncc1 | ? | -18.6 | 7.94µM* | -5.3 | ? | ?
CCC(=O)Nc1sc(C(=O)Nc2ccccc2F)c(C)c1C(=O)OC | 46.4% | 52.3* | -27.8% | 6.9 | ? | -0.7%[46.1 µM]
CCOC(=O)c1sc(NC(=O)CC(C)c2ccccc2)nc1C (stereo unspecified) | -24.4% | 9.8 | ? | -1.5 | ? | 5.62µM*
Cc1c(C(=O)NCCCN2CCCC2=O)oc2ccccc12 | 35.6% | 72.2* | 14.0% | 26.6* | -7.9% | 13.7%
COc1ccc(/C=N/N2CCN(C)CC2)c(OC)c1OC | 18.3% | 10.2 | 11.5% | 4.7 | . | 6.0%[46.1 µM]
CC(C)CC(=O)N1CCN(Cc2cccc([N+](=O)[O-])c2)CC1 | -13.2% | 2.8 | 6.1% | -0.5 | . | .
CCc1nccn1S(=O)(=O)c1cc(C)c(OC)cc1C | 3.8% | -10.6 | 7.1% | -2.0 | 12.6% | 3.9%
COC(=O)C1=C(NC(=O)C2CCCCC2)CCS1 | -11.5% | -9.5 | -5.0% | -4.5 | 0.8% | 8.2%
N/C(=N\OC(=O)c1ccccc1[N+](=O)[O-])c1cccnc1 | 28.7% | 55.3* | -10.0% | 34.6* | -8.8% | 23.1%
Nc1ccc2c(c1)C(=O)c1ccccc1-2 | 0.0% | . | ? | . | 11.4%[46.1 µM] | ?
CC1Cc2cc(-c3csc(NC(=O)CCl)n3)ccc2N1C(=O)C1CC1 (stereo unspecified) | 45.3% | . | -11.8% | . | -4.9% | 3.3%[46.1 µM]
CSc1nc2ccccc2cc1/C=C(\C#N)c1cccc(Cl)c1 | ? | -13.7 | ? | -1.9 | -21.6% | ?
CCn1c(C)c(C(=O)NCCc2ccccc2)c2cc(OC)ccc21 | 11.7% | 18.5 | ? | 18.5* | ? | -28.5%
COc1ccc2c(c1)CCc1c(C(=O)Nc3ccccc3C(F)(F)F)noc1-2 | 25.2% | . | . | . | 8.1%[46.1 µM] | ?
COc1ccc(C2c3c(-c4ccc(F)cc4)n[nH]c3C(=O)N2c2ccccc2)cc1OC (stereo unspecified) | ? | . | . | . | ? | -20.8%[46.1 µM]
COc1ccc2c(C(=O)CN3CC(C)OC(C)C3)c[nH]c2c1 (stereo unspecified) | 69.1% | 41.8 | 6.4% | 11.7 | 26.0% | 13.5%
SMILES | FMDV antiviral | Shiga inhibitor | HCV inhibitor | CHX counter | LASV entry inh | MARV entry inh
Cc1cccc(-n2ncc3c(NC4CCCC4)ncnc32)c1 | 9.1% | . | . | . | 11.8%[46.1 µM] | .
COc1ccc(NC(=O)CN2CCN(CC(=O)Nc3ccc(F)cc3F)CC2)cc1 | 19.3% | 30.3* | 1.0% | 24.4* | ? | 10.6%[46.1 µM]
c1csc(-c2ncc3ccccn23)c1 | 9.6% | 68.0* | ? | 40.4* | -0.8% | 8.5%
Cc1ccc2occ(/C=N/NC(=O)c3ccc(O)cc3)c(=O)c2c1 | ? | -3.6 | -24.2% | 10.7 | . | .
Cc1ccc(S(=O)(=O)NC2=NCN(C)CN2)cc1[N+](=O)[O-] | 8.1% | -19.9 | 3.3% | -1.3 | 6.3%[46.1 µM] | 17.6%[46.1 µM]
O=[N+]([O-])c1ccccc1N/N=C/c1cccc(O)c1O | -11.2% | 115.2* | -27.8% | 29.8* | . | .
O=C(OCC(=O)N1CCN(C(=O)c2ccco2)CC1)c1ccccc1 | 61.8% | 78.4* | 7.0% | 29.0* | 7.1% | -2.4%[46.1 µM]
Cc1[nH]c2ccc(F)cc2c1CCN1C(=O)OC(C)(C)C1(C)O (stereo unspecified) | 7.4% | 13.3 | -1.0% | -0.9 | -11.3% | 2.3%[46.1 µM]
Cc1ccc(OCc2cc(C(=O)N3CCCCCCC3)no2)cc1C | 57.9% | 37.7* | 0.7% | 20.2* | . | .
COc1ccc(C(=O)Nc2nnc(-c3ccc(F)cc3)s2)c(OC)c1 | -8.0% | 2.8 | 0.3% | -3.5 | 29.7%[46.1 µM] | ?
O=C(NCCN1C(=O)S/C(=C\c2ccc(F)cc2)C1=O)c1cccc(S(=O)(=O)N2CCOCC2)c1 | -11.2% | + | 10µM* | 69.3* | 1.4% | -37.3%
O=C(O/N=C1/CCCc2occc21)c1ccc(Cl)cc1Cl | 6.7% | 86.1* | 5.6% | 53.8* | 12.3%[46.1 µM] | -4.7%[46.1 µM]
Cc1ccc(NC(=O)N2CC3CCCN3c3ccccc32)cc1C (stereo unspecified) | -17.3% | . | . | . | ? | ?
O=C(COc1ccccc1)NNc1nc2ccccc2s1 | 11.7% | 63.4* | -17.2% | 33.8* | . | .
Cn1nc(C(=O)NCc2cccc(F)c2)cc1C(=O)NCc1cccc(F)c1 | -13.6% | . | -24.8% | . | . | .
COc1ccc(OC)c(CCNC(=O)Cn2cccc2C(=O)c2ccccc2)c1 | -8.8% | -9.7 | ? | -1.3 | . | .
O=C(O)c1ccc(N=c2oc3cc(O)ccc3cc2C(=O)NCc2ccccc2)cc1 | 3.0% | 3.9 | -4.6% | 7.1 | 8.3% | -2.0%
CCNC(=S)N/N=C(\C)c1ccc(N2CCOCC2)cc1 | -8.5% | 12.4 | ? | -1.1 | ? | 3.1%
CCCCN(CC)C(=O)c1cc2cc3ccc(OC)cc3nc2o1 | 7.0% | 80.0* | ? | 27.3* | -14.5% | ?
COc1cccc(C(=O)NNC(=O)c2ccccc2)c1 | 55.5% | 69.2* | 3.0% | 43.5* | . | .
CCCc1nnc(NC(=O)c2cccc(OC)c2)s1 | 22.4% | 73.5* | -14.1% | 61.8* | 22.4% | 14.1%
CCNC(=S)Nc1ccc(OCC)cc1 | 1.8% | 17.3 | 5.4% | -1.1 | 1.0% | 12.3%
Oc1ccccc1-c1cc(C(F)(F)F)[nH]n1 | . | -5.9 | . | 9.8 | . | .

Screening data as filed in PubChem.
